Data on 10 compounds can be found in PubChem BioAssay (Tox21).

Records with an inconclusive call do not appear. Unmarked numbers belong to inactive results. Activity calls are given as the source filed them. Unless noted, calls come from the whole dose curve.

A short description of experiment [1]: qHTS assay to identify small molecule agonists of the peroxisome proliferator-activated receptor delta (PPARd) signaling pathway - cell viability counter screen (AID 743211; active = well fitted curve in the direction sought with a large enough effect in the repeat runs; an effect the other way counts as inactive or inconclusive; note: nearly all actives have a fitted effect of over 55% in size; note: potency is the fitted concentration of half-maximal effect). The method in brief:
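Following 5 h plating at 37 C and 5% CO2, PPARd UAS-bla HEK293H cells took up test compounds for 17 h. Viability was quantified by luminescence 30 min after CellTiter-Glo addition at room temperature.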

For experiment [2], the target named is Peroxisome proliferator-activated receptor delta (Homo sapiens) (UniProt Q03181). The experiment can be described thus: qHTS assay to identify small molecule agonists of the peroxisome proliferator-activated receptor delta (PPARd) signaling pathway (AID 743212). Note: % is set by controls: 0 for no effect and ±100 for the full control effect. In short, it runs like this:
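HEK293H UAS-bla reporter cells, human PPARd system; compounds delivered in DMSO after 5 h plating, then at 37 C. Beta-lactamase FRET read, 2 h RT substrate step.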
For orientation: In qHTS, concentration-response curves come from the screen itself.

Experiment [3] has as its target Bile acid receptor (Homo sapiens) (UniProt Q96RI1). Kind of experiment: qHTS assay to identify small molecule antagonists of the farnesoid-X-receptor (FXR) signaling pathway (AID 743217; active = well fitted inhibition curve with a large enough effect in the signal ratio in the repeat runs, not every such curve was filed as active; the % refers to the signal ratio; note: % is set by controls: 0 for no effect and ±100 for the full control effect). In short, it runs like this: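 FXR-UAS-bla HEK 293T cells (beta-lactamase reporter) given compound plus chenodeoxycholic acid (50 uM final), 16 h at 37C. LiveBLAzer B/G FRET substrate added for 2 h at room temperature; fluorescence read.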

Experiment [4] can be described thus: qHTS assay to identify small molecule agonists of the farnesoid-X-receptor (FXR) signaling pathway - cell viability counter screen (AID 743218; active = well fitted curve in the direction sought with a large enough effect in the repeat runs; an effect the other way counts as inactive or inconclusive; note: nearly all actives have a fitted effect of over 45% in size; note: potency is the fitted concentration of half-maximal effect). In short, it runs like this: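 FXR-UAS-bla HEK 293T cells exposed to compounds for 16 h at 37C. Cytotoxicity read in the same wells by CellTiter-Glo luminescence after 30 min at room temperature, following the beta-lactamase FRET read.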

The nature of experiment [5]: qHTS assay to identify small molecule antagonists of the farnesoid-X-receptor (FXR) signaling pathway - cell viability counter screen (AID 743221; active = well fitted cell-killing curve with a large enough effect in the repeat runs, not every such curve was filed as active; note: nearly all actives have a fitted effect of over 50% in size; note: potency is the fitted concentration of half-maximal effect). The method in brief: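 Compound effects on cell number were measured as CellTiter-Glo luminescence in HEK 293T cells expressing FXR-UAS-bla, after 16 h at 37 C with 50 uM CDCA (final).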
The target of experiment [6] is Vitamin D3 receptor (Homo sapiens) (UniProt P11473). Kind of experiment: qHTS assay to identify small molecule agonists of the vitamin D receptor (VDR) signaling pathway (AID 743222). Note: % is set by controls: 0 for no effect and ±100 for the full control effect. In short, it runs like this:
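VDR-bla cells plated 4 h at 37 C, then exposed to compounds for 16 h at 37 C. Beta-lactamase reporter activity measured by fluorescence after 2 h room-temperature loading with LiveBLAzer B/G FRET substrate.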

The target is the same in experiment [7]. The experiment can be described thus: qHTS assay to identify small molecule antagonists of the vitamin D receptor (VDR) signaling pathway (AID 743223; active = well fitted inhibition curve with a large enough effect in the signal ratio in the repeat runs, not every such curve was filed as active; the % refers to the signal ratio; note: % is set by controls: 0 for no effect and ±100 for the full control effect). In short, it runs like this:
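Beta-lactamase activity in VDR-bla cells is measured by FRET substrate fluorescence (2 h, room temperature) after cells spend 16 h at 37C with test compound and 3 nM final 1alpha,25-dihydroxyvitamin D3.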

Experiment [8] can be described thus: qHTS assay to identify small molecule agonists of the vitamin D receptor (VDR) signaling pathway - cell viability counter screen (AID 743224; active = well fitted curve in the direction sought with a large enough effect in the repeat runs; an effect the other way counts as inactive or inconclusive; note: series mostly up to about 63 µM; % is set by controls: 0 for no effect and ±100 for the full control effect; nearly all actives have a fitted effect of over 50% in size). In short, it runs like this: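 VDR-bla cells, 4 h after plating, exposed to compounds for 16 h at 37C; viability then read in the same wells as CellTiter-Glo luminescence after 30 min at room temperature, following the bla FRET read.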

A short description of experiment [9]: qHTS assay to identify small molecule agonists of the NFkB signaling pathway - cell viability counter screen (AID 1159515). Note: series mostly up to about 61 µM; % is set by controls: 0 for no effect and ±100 for the full control effect; nearly all actives have a fitted effect of over 55% in size. In short, it runs like this:
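NFkB-bla ME-180 cells, 2,000/well, plated overnight at 37 C; compound added for 5 hr at 37 C. Viability read in the same wells as the bla reporter, by CellTiter-Glo luminescence after 30 min at room temperature.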

Experiment [10] is described as follows: qHTS assay to identify small molecule agonists of the endoplasmic reticulum stress response signaling pathway (AID 1159516; active = well fitted activation curve with a large enough effect in the signal ratio in the repeat runs, not every such curve was filed as active; the % refers to the signal ratio; note: % is set by controls: 0 for no effect and ±100 for the full control effect). In short, it runs like this: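 CellSensor ESRE-bla HeLa cells, 1,500 per well, plated overnight, then exposed to compounds for 5 hr at 37 C. Beta-lactamase reporter read with LiveBLAzer B/G FRET substrate after 2 hr at room temperature, 405 nm excitation, 460 and 530 nm emission.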

The nature of experiment [11]: qHTS assay to identify small molecule antagonists of the retinoid-related orphan receptor gamma (ROR-gamma) signaling pathway - cell viability counter screen (AID 1159520; active = well fitted curve in the direction sought with a large enough effect in the repeat runs; an effect the other way counts as inactive or inconclusive; note: % is set by controls: 0 for no effect and ±100 for the full control effect; nearly all actives have a fitted effect of over 50% in size). The method in brief: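 Cytotoxicity was read from cellular ATP (CellTiter-Glo luminescence) after 16 hr at 37 C with 1 uM doxycycline induction. The inducer was added 2 hr after compound transfer to Tet-on ROR gamma CHO cells.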

The target of experiment [12] is Nuclear receptor ROR-gamma (Homo sapiens) (UniProt P51449). The experiment can be described thus: qHTS assay to identify small molecule antagonists of the retinoid-related orphan receptor gamma (ROR-gamma) signaling pathway (AID 1159521; active = well fitted curve in the direction sought with a large enough effect in the repeat runs; an effect the other way counts as inactive or inconclusive; note: nearly all actives have a fitted effect of over 50% in size; note: potency is the fitted concentration of half-maximal effect). In short, it runs like this: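 Screening format: cell-based luciferase reporter in CHO cells with doxycycline-inducible RORγ. Compound pre-exposure lasts 2 h, doxycycline is 1 uM final, induction runs 16 h at 37 C, and ONE-Glo luminescence is read.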

Experiment [13] can be described thus: qHTS assay to identify small molecule agonists of the AP-1 signaling pathway - cell viability counter screen (AID 1159525). Note: nearly all actives have a fitted effect of over 55% in size. The method in brief: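 Luminescent ATP readout (Cell Titer Glo, 30 min RT), normalised to DMSO and tetra n-octyl ammonium bromide controls. Cells were ME-180 AP-1-bla in 0.5% dialyzed FBS Opti-MEM, with a 5 h, 37 °C compound exposure.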

Experiment [14] in a line: qHTS assay to identify small molecule agonists of the AP-1 signaling pathway (AID 1159526). Note: % is set by controls: 0 for no effect and ±100 for the full control effect.
Experiment [15] deals with Retinoic acid receptor RXR-alpha (Homo sapiens) (UniProt P19793). The experiment can be described thus: qHTS assay to identify small molecule agonists of the RXR signaling pathway (AID 1159527). Note: % is set by controls: 0 for no effect and ±100 for the full control effect; nearly all actives have a fitted effect of over 35% in size. In short, it runs like this: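 Fluorescence ratio readout (460 vs 530 nm) from GeneBLAzer RXR-alpha HEK 293T cells after 16 hr compound treatment; cells seeded 5 hr beforehand in low-serum, charcoal-stripped medium.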

A short description of experiment [16]: qHTS assay to identify small molecule antagonists of the vitamin D receptor (VDR) signaling pathway - cell viability counter screen (AID 743225; active = well fitted curve in the direction sought with a large enough effect in the repeat runs; an effect the other way counts as inactive or inconclusive). The method in brief:
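In this counter screen, VDR-bla HEK 293T cells receive test compound plus 3 nM final calcitriol for 16 h at 37C. Room-temperature steps of 2 h with the beta-lactamase substrate, then 30 min with CellTiter-Glo, precede the luminescence read.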

Experiment [17] in a line: qHTS assay to identify small molecule agonists of the endoplasmic reticulum stress response signaling pathway - cell viability counter screen (AID 1159517). In short, it runs like this: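 Cells, HeLa ESRE-bla; density, 1,500/well; dosing, 5 hr at 37 C, 5% CO2; readout, CellTiter-Glo luminescence after 30 min RT.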
The nature of experiment [18]: qHTS assay to identify small molecule antagonists of the peroxisome proliferator-activated receptor delta (PPARd) signaling pathway - cell viability counter screen (AID 743213; active = well fitted curve in the direction sought with a large enough effect in the repeat runs; an effect the other way counts as inactive or inconclusive). In short, it runs like this: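 In this counter screen, HEK293H cells carrying a UAS-beta-lactamase reporter are co-treated with test compounds and 300 nM L165041 (final) for 17 h at 37 C; cell viability is quantified by CellTiter-Glo luminescence.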

Experiment [19] concerns the target Peroxisome proliferator-activated receptor delta (Homo sapiens) (UniProt Q03181). The experiment can be described thus: qHTS assay to identify small molecule antagonists of the peroxisome proliferator-activated receptor delta (PPARd) signaling pathway (AID 743215; active = well fitted inhibition curve with a large enough effect in the signal ratio in the repeat runs, not every such curve was filed as active; the % refers to the signal ratio). The method in brief: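 PPARd-bla HEK293H cells (UAS-bla reporter) preincubated 5 h, then given compound plus 300 nM final L165041 agonist for 17 h at 37 C. Beta-lactamase activity read by LiveBLAzer B/G FRET substrate fluorescence after 2 h at room temperature.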

In experiment [20] the target is Bile acid receptor (Homo sapiens) (UniProt Q96RI1). Kind of experiment: qHTS assay to identify small molecule agonists of the farnesoid-X-receptor (FXR) signaling pathway (AID 743220; active = well fitted activation curve with a large enough effect in the signal ratio in the repeat runs, not every such curve was filed as active; the % refers to the signal ratio; note: % is set by controls: 0 for no effect and ±100 for the full control effect). The method in brief: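 Beta-lactamase reporter under UAS control in GeneBLAzer FXR HEK 293T cells (5000/well) measured with LiveBLAzer FRET substrate after 2 h at room temperature. Compound exposure lasted 16 h at 37C.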
Chain of Bile acid receptor (Homo sapiens) (Q96RI1 whole entry, looked up): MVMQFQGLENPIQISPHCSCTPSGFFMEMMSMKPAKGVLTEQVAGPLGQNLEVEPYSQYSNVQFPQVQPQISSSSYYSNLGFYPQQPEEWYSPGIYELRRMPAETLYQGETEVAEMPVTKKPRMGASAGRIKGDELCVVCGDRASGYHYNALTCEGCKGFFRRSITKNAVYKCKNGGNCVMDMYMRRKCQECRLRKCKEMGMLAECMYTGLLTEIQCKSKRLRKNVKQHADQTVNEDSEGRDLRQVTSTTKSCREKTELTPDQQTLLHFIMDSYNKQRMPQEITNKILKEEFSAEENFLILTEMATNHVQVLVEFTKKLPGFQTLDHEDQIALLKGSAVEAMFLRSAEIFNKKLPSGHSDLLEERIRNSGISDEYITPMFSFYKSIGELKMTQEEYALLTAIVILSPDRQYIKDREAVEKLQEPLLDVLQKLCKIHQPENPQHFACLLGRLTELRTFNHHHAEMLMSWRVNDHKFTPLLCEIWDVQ

Chain of Vitamin D3 receptor (Homo sapiens) (P11473 whole entry, looked up): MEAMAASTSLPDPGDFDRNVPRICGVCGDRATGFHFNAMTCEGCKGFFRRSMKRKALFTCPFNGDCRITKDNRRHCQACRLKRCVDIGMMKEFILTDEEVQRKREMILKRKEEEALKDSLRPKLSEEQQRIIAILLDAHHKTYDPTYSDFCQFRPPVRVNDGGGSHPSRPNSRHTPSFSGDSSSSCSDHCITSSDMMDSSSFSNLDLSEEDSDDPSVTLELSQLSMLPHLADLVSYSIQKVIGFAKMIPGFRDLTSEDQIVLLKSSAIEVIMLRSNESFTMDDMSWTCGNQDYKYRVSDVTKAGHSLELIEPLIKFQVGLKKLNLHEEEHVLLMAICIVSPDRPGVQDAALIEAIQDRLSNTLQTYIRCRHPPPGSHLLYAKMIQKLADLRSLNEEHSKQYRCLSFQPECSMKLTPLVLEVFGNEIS
Chain of Peroxisome proliferator-activated receptor delta (Homo sapiens) (Q03181 whole entry, looked up): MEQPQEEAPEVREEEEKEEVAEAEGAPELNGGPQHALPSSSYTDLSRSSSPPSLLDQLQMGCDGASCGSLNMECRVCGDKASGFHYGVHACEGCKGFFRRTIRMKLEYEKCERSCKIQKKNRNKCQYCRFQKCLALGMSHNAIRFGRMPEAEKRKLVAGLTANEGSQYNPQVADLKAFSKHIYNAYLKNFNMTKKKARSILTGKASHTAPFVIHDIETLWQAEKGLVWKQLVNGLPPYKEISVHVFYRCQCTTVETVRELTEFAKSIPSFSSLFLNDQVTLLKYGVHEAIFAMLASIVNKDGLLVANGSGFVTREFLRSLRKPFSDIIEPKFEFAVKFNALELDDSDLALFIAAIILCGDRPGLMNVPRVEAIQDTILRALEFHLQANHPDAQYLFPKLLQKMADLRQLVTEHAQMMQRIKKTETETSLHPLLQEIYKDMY
Chain of Retinoic acid receptor RXR-alpha (Homo sapiens) (P19793 whole entry, looked up): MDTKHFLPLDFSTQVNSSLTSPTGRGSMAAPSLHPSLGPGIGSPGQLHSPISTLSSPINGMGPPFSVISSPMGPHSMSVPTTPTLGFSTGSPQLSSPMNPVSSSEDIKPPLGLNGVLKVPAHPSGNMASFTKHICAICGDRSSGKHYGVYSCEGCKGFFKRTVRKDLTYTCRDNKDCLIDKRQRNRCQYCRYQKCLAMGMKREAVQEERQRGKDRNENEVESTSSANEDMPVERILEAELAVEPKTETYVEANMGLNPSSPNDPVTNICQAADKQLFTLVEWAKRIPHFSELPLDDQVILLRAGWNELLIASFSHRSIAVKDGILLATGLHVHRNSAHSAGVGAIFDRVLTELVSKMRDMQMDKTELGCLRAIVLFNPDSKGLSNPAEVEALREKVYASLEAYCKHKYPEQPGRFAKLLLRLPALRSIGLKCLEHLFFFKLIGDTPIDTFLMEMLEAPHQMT

On to `CCOC(=O)Cc1ccccc1`, for which the Potency result in experiment [1], in experiment [2], in experiment [3], in [4], in [5] and in [6] was “inactive” in each case. Also, the Potency result in experiment [7], in experiment [8], in [9], in [10], in [11] and in experiment [12] was “inactive” in each case. Further, the Potency entry in experiment [13], in experiment [14] and in [15] was “inactive” throughout.
Turning to `CCCCCCC[CH2][Sn]([Cl])([Cl])[CH2]CCCCCCC`, the Potency in [1] was 24.5 µM (active); in experiment [4] it was 11 µM (active); in experiment [5], 54.9 µM (active). In addition, the Potency entry in experiment [16], in experiment [9], in experiment [10], in experiment [17] and in [13] was “inactive” each time.
Turning to `FC(F)C(F)(F)OCC(Cn1cncn1)c1ccc(Cl)cc1Cl` (stereo unspecified), the Potency result in [2], in [6], in experiment [7], in experiment [16], in [9] and in [10] was “inactive” throughout. The Potency result in experiment [17], in experiment [13], in experiment [14] and in [15] was “inactive” throughout.
For the compound `O=[N+]([O-])c1ccccc1-c1ccccc1`, the Potency entry in experiment [1], in experiment [18], in experiment [4], in [5], in [8] and in experiment [16] was “inactive” throughout. Besides, the Potency result in experiment [9], in experiment [10], in [17], in [13] and in experiment [15] was “inactive” in each case.
With `ClSC(Cl)(Cl)Cl`, the Potency result in experiment [1], in experiment [2], in experiment [19], in experiment [5], in experiment [8] and in experiment [16] was “inactive” throughout. Moreover, the Potency entry in experiment [9], in [10], in experiment [17], in [12], in experiment [13] and in [15] was “inactive” each time.
Turning to `COC(=O)N(OC)c1ccccc1COc1ccn(-c2ccc(Cl)cc2)n1`, the Potency result in experiment [4], in experiment [5], in [6], in experiment [9], in experiment [10] and in experiment [17] was “inactive” throughout. Besides, in experiment [13], the Potency result was “inactive”. Besides, the Potency in [12] was 0.273 µM (active).
With `CCN(CC)CCc1c[nH]c2ccccc12`, the Potency entry in experiment [1], in experiment [2], in experiment [18], in experiment [3], in [4] and in experiment [20] was “inactive” in each case. For the same compound, the Potency result in experiment [5], in experiment [16], in [9], in experiment [10], in [17] and in [12] was “inactive” throughout. The Potency entry in experiment [13] and in experiment [15] was “inactive” in each case.
On to `COc1ccc2c(c1OC)C(=O)O[C@@H]2[C@H]1c2cc3c(cc2CCN1C)OCO3`, for which the Potency entry in experiment [1], in [2], in experiment [18], in experiment [4], in [5] and in experiment [8] was “inactive” each time. Besides, the Potency result in experiment [16], in experiment [9], in experiment [10], in experiment [11], in [12] and in [13] was “inactive” in each case. In addition, the Potency result in experiment [14] and in experiment [15] was “inactive” in each case.
In the case of `Oc1ccc([C@H]2CNCc3c2ccc(O)c3O)cc1O`, the Potency result in experiment [1], in [2], in experiment [18], in experiment [3], in experiment [4] and in experiment [20] was “inactive” throughout. In addition, the Potency result in experiment [5], in experiment [6], in experiment [7], in [8], in experiment [16] and in [9] was “inactive” throughout. The Potency result in [10], in experiment [17], in [13], in [14] and in experiment [15] was “inactive” each time.
`Clc1c(Cl)c(Cl)c(Cl)c(Cl)c1Cl`: the activity change, negative = cytotoxicity in [1] was 0.119% [at 5.95 µM]; in experiment [5] it was 10.7% [at 5.95 µM]; in experiment [8] it was 2.99% [at 5.95 µM]. The activation in experiment [2] is -6.6% [at 5.95 µM]; in [6], -0.148% [at 6.01 µM]; in experiment [10] it was -1.07% [at 6.95 µM]; in experiment [14], -2.52% [at 6.97 µM]; in experiment [15], 5.73% [at 6.98 µM]. The viability change, negative = cytotoxic was 0.753% [at 6.26 µM] in experiment [18], 24.1% [at 5.95 µM] in [4], -2.04% [at 6.95 µM] in [16] and 5.85% [at 6.97 µM] in experiment [13]. In [19], the ratio activity, negative = inhibition is -0.823% [at 6.26 µM]. The activity change, negative = inhibition in experiment [7] was 0.227% [at 6.95 µM]; in experiment [12], 5.22% [at 8.39 µM]. In addition, the activity, negative = cytotoxic in [9] was 7.25% [at 6.95 µM]. In addition, the activity, negative = cytotoxicity in [11] is 5.16% [at 8.39 µM].
